Experiment [1] in a line: qHTS assay to test for compound auto fluorescence at 535 nm (green) in HEK293 cells (AID 720680).
Experiment [2] can be described thus: qHTS assay to test for compound auto fluorescence at 460 nm (blue) in HEK293 cell free culture (AID 720681). Put shortly: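 Blue fluorescence (Ex 405/Em 460 nm, triamterene-equivalent) was read immediately after pin transfer of compound or DMSO into medium (DMEM, 10% FBS) without cells.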
(In general: Quantitative high-throughput screening tests each substance at several concentrations.)

A short description of experiment [3]: qHTS assay to test for compound auto fluorescence at 535 nm (green) in HEK293 cell free culture (AID 720682). Put shortly:
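Intrinsic compound fluorescence is measured in culture medium containing 10% FBS, with excitation at 485 nm and detection at 535 nm, referenced to fluorescein.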

The nature of experiment [4]: qHTS assay to test for compound auto fluorescence at 590 nm (red) in HEK293 cell free culture (AID 720683). The gist of the method: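 Red-channel autofluorescence of compounds in culture medium (DMEM, 10% FBS), no cells, measured at 540/590 nm. Rose Bengal sodium is the reference fluorophore for equivalence.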
The nature of experiment [5]: qHTS assay to test for compound auto fluorescence at 590 nm (red) in HepG2 cell free culture (AID 720684). Put shortly:
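Plate contents were MEM with 10% FBS plus test compound or DMSO, no cells. Fluorescence was recorded with 540 nm excitation and 590 nm emission.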

Experiment [6] is described as follows: qHTS assay to test for compound auto fluorescence at 460 nm (blue) in HepG2 cell free culture (AID 720685). The gist of the method:
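Compound (23 nL) or DMSO pinned into cell-free MEM with 10% FBS; blue fluorescence read at 405/460 nm excitation/emission, expressed as auto-fluorescence equivalency to triamterene.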

Experiment [7] in a line: qHTS assay to test for compound auto fluorescence at 535 nm (green) in HepG2 cell free culture (AID 720686).
Experiment [8] in a line: qHTS assay to test for compound auto fluorescence at 460 nm (blue) in HepG2 cells (AID 720687). Put shortly: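 Blue-channel autofluorescence (Ex/Em 405/460 nm, triamterene-equivalent) was measured after 1 hr compound exposure at 37 C, 5% CO2. Cells were HepG2, plated overnight at 37 C in MEM plus 10% FBS.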
The target in experiment [9] is Glucocorticoid receptor (Homo sapiens) (UniProt P04150). Put plainly: qHTS assay to identify small molecule agonists of the glucocorticoid receptor (GR) signaling pathway (AID 720691; active = well fitted activation curve with a large enough effect in the signal ratio in the repeat runs, not every such curve was filed as active; the % refers to the signal ratio). Put shortly:
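qHTS in GR-bla HeLa cells: 4 h settling at 37 C/5% CO2, 18 h compound incubation at 37 C, 2 h LiveBLAzer B/G FRET substrate at room temperature, fluorescence intensity measured.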

Experiment [10] has the same target. In words: qHTS assay to identify small molecule antagonists of the glucocorticoid receptor (GR) signaling pathway (AID 720692; active = well fitted inhibition curve with a large enough effect in the signal ratio in the repeat runs, not every such curve was filed as active; the % refers to the signal ratio; note: potency is the fitted concentration of half-maximal effect). The gist of the method:
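Inhibition of glucocorticoid signalling is measured in HeLa cells with a GRE-controlled beta-lactamase reporter; cells are co-treated with compound and 5 nM dexamethasone (final) for 18 h before FRET substrate readout.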

Each structure is given as a SMILES string. Values joined by “and” are separate entries in the source; they are usually repeats but may differ in a detail not shown here. Identical values can stand only once. Inconclusive results are not listed. Active and inactive are the calls of the source. Unless noted, calls come from the whole dose curve; as a rule, active = well fitted curve in the direction sought with a large enough effect in the repeat runs; inconclusive = weak or mixed curves; inactive = flat fitted curve, though single readings scatter.

Chain of Glucocorticoid receptor (Homo sapiens) (P04150 whole entry, looked up): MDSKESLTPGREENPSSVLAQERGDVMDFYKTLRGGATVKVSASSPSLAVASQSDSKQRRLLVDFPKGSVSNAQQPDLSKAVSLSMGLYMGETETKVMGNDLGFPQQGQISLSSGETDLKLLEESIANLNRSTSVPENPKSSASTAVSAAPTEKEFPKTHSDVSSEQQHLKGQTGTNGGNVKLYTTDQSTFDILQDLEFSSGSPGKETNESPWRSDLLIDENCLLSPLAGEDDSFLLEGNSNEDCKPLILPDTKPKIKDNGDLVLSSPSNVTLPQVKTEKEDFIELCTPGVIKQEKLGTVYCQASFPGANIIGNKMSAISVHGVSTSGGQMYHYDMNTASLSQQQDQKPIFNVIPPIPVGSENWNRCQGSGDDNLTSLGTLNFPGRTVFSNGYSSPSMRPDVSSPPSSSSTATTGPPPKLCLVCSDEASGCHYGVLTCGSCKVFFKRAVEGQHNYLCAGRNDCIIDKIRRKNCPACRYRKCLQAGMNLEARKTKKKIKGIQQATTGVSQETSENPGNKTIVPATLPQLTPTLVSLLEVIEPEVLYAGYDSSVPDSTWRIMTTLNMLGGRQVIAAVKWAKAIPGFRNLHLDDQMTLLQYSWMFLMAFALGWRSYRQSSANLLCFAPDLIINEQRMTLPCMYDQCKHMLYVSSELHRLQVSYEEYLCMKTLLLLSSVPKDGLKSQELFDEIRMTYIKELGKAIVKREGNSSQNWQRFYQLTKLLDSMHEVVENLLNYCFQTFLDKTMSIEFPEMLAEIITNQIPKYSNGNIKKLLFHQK

For `ClC(Cl)c1ccccc1`, the molecule was classed as inactive in [1], in [2], in experiment [3], in experiment [4], in [5] and in [6]. Further, the molecule was called inactive in experiment [7], in experiment [8] and in experiment [9]. For the same molecule, the Potency entry in experiment [10] is “inactive”.

As for `O=[N+]([O-])c1ccc(Cl)c(Cl)c1`, the molecule was classed as inactive in experiment [1], in [2], in [3], in [4], in [5] and in experiment [6]. In addition, the result in [7], in [8] and in experiment [9] was inactive. For the same molecule, the Potency entry in [10] was “inactive”.

`CN(C)NC(=O)CCC(=O)O`: the molecule was classed as inactive in experiment [1], in experiment [3], in experiment [4], in experiment [5], in [6] and in experiment [7]. Also, the result in experiment [8] was inactive.

On to `[N-]=[N+]=CC(=O)OC[C@H](N)C(=O)O`, for which the outcome in experiment [1], in experiment [3], in experiment [4], in [5], in [6] and in experiment [7] was inactive. Moreover, in experiment [8], the molecule was called inactive.

Take `CN(C)C(=O)Nc1cccc(C(F)(F)F)c1`: the call in [1], in [3], in [4], in [5], in experiment [6] and in [7] was inactive. Moreover, in experiment [8], the call was inactive.

In the case of `O=C(O)COc1ccccc1`, the molecule was called inactive in experiment [1], in [2], in experiment [3], in experiment [4], in experiment [5] and in experiment [6]. Moreover, the molecule was classed as inactive in experiment [7], in [8] and in experiment [9]. The Potency result in [10] is “inactive”.

With `Cl/C=C/Cl`, the molecule was called inactive in experiment [1], in [2], in experiment [3], in experiment [4], in experiment [5] and in [6]. Moreover, the outcome in [7], in [8] and in experiment [9] was inactive. For the same molecule, in experiment [10], the Potency entry is “inactive”.

Regarding `OC[C@@H](O)[C@H]1O[C@@H]2O[C@H](C(Cl)(Cl)Cl)O[C@@H]2[C@H]1O`, the call in experiment [1], in [2], in [3], in experiment [4], in experiment [5] and in [6] was inactive. For the same molecule, the call in [7], in experiment [8] and in experiment [9] was inactive. In addition, the Potency entry in experiment [10] was “inactive”.

In the case of `CNC(=O)O/N=C(\SC)C(=O)N(C)C`, the call in [1], in [3], in experiment [4], in experiment [5], in experiment [6] and in experiment [7] was inactive. In addition, the molecule was classed as inactive in experiment [8].

With `O=[N+]([O-])c1ccc(Cl)cc1`, the call in experiment [1], in experiment [2], in [3], in experiment [4], in [5] and in experiment [6] was inactive. Also, the outcome in [7], in experiment [8] and in experiment [9] was inactive. Further, in experiment [10], the Potency entry was “inactive”.

Consider `Sc1ccccc1`, for which the molecule was classed as inactive in [1], in [2], in experiment [3], in experiment [4], in [5] and in experiment [6]. Besides, the call in experiment [7], in experiment [8] and in [9] was inactive. In addition, the Potency result in [10] is “inactive”.

As to `OCc1ccco1`, the call in [1], in [3], in experiment [4], in experiment [5], in [6] and in [7] was inactive. Further, the outcome in experiment [8] was inactive.

With `CCNc1nc(Cl)nc(NC(C)C)n1`, the outcome in [1], in [2], in experiment [3], in [4], in experiment [5] and in [6] was inactive. Also, the molecule was called inactive in experiment [7], in experiment [8] and in experiment [9]. Moreover, the Potency entry in experiment [10] is “inactive”.

As for `C=CC(=O)OCC(CC)CCCC` (centres undefined), the result in experiment [1], in experiment [2], in experiment [3], in experiment [4], in experiment [5] and in experiment [6] was inactive. The call in experiment [7], in experiment [8] and in experiment [9] was inactive. Moreover, the Potency result in experiment [10] is “inactive”.

Take `CCCCC(CC)C(=O)Cl` (centres undefined): the call in experiment [1], in [2], in [3], in experiment [4], in experiment [5] and in experiment [6] was inactive. Besides, the outcome in [7], in experiment [8] and in [9] was inactive. For the same molecule, in experiment [10], the Potency entry was “inactive”.

As to `Cc1ccc(N=C=O)cc1N=C=O`, the call in experiment [1], in experiment [3], in [4], in experiment [5], in [6] and in [7] was inactive. In addition, the molecule was classed as inactive in experiment [8] and in [9]. For the same molecule, the Potency result in [10] is “inactive”.

Turning to `N#Cc1cccc(C#N)c1`, the result in experiment [1], in experiment [3], in experiment [4], in [5], in experiment [6] and in experiment [7] was inactive. The molecule was called inactive in [8] and in [9]. Further, the Potency entry in experiment [10] was “inactive”.

Regarding `C[C@]12CC[C@H](O)CC1=CC[C@@H]1[C@@H]2CC[C@]2(C)C(=O)CC[C@@H]12`, the result in [1], in [3], in experiment [4], in experiment [5], in [6] and in [7] was inactive. Also, the outcome in experiment [8] was inactive. Besides, the Potency in experiment [10] was 43.7 µM (active) and 43.6 µM (active).

On to `OCCCCO`, for which the molecule was called inactive in experiment [1], in [3], in experiment [4], in experiment [5], in experiment [6] and in experiment [7]. In addition, the call in experiment [8] and in [9] was inactive. For the same molecule, in experiment [10], the Potency result is “inactive”.

Turning to `N#CN=C(N)N`, the molecule was called inactive in [1], in experiment [3], in [4], in [5], in experiment [6] and in experiment [7]. For the same molecule, the outcome in experiment [8] was inactive.

Consider `ClCCOCCCl`, for which the call in experiment [1], in experiment [3], in [4], in [5], in [6] and in [7] was inactive. Also, the result in experiment [8] and in [9] was inactive. In addition, in [10], the Potency result was “inactive”.

Regarding `c1ccc2c(c1)CCCC2`, the molecule was called inactive in experiment [1], in [3], in [4], in [5], in experiment [6] and in [7]. Further, the molecule was called inactive in experiment [8] and in [9]. The Potency result in [10] is “inactive”.

As to `Nc1nc(N)nc(NC2CC2)n1`, the result in [1], in experiment [3], in experiment [4], in experiment [5], in [6] and in [7] was inactive. In addition, the call in [8] and in [9] was inactive. For the same molecule, in [10], the Potency entry was “inactive”.

The record behind these values is PubChem BioAssay (Tox21).
